# Compound activity deposited in PubChem by National Center for Advancing Translational Sciences (NCATS).
# TCR act – Activators of T cell receptors: qHTS campaign; primary human leukocytes, anti-CD3, IL-2 HTRF, 48 h; Potency, µM (doses to about 9.22 µM), inactives show at the highest dose activation of IL-2 secretion, most hits filed as activators; 330,000 tested, under 10 active; AID 504894, 2011; also: % of control where 0% means no effect
#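 Primary human leukocytes receive a-CD3 beads and test compound and are incubated 48 hr. Secreted IL-2 is then assayed by HTRF, measuring 665nm acceptor emission after 320nm excitation of the europium donor.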
# IL2 activator – qHTS of IL-2 Activators; activation, % (series mostly up to about 46 µM); actives 0.065% (n = 360,000); IL-2 activation reporter assay, cell-based qHTS; stimulated with anti-CD3/CD4/CD28 beads; in transgenic mouse T cells; AID 652025, 2013; in the data active = activation above about 50%; inconclusive = mostly about 30% to 49%; also: 0% is about no effect
#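 Using fluorescent plate cytometry, EGFP and DsRed are detected in transgenic mouse T cells stimulated 18 h at 37 degrees C with antibody-coated beads after 60 min compound pretreatment.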
# PKM2 act – qHTS Assay for Activators of Human Muscle isoform 2 Pyruvate Kinase; purified PKM2, Kinase-Glo ATP luminescence, activation; response scale: 0% is enzyme alone, no compound; Potency, µM (highest dose often 57.5 µM), inactives show at the top dose activation, most hits filed as activators; actives 0.34% (n = 260,000); AID 1631, 2009; also: potency is read from the fitted curve at half-maximal effect; % is scaled to controls: 0 for no effect and ±100 for the full control effect; nearly all actives have a fitted effect of over 55% in size
# Target sequence (P14618 whole entry, looked up, canonical isoform): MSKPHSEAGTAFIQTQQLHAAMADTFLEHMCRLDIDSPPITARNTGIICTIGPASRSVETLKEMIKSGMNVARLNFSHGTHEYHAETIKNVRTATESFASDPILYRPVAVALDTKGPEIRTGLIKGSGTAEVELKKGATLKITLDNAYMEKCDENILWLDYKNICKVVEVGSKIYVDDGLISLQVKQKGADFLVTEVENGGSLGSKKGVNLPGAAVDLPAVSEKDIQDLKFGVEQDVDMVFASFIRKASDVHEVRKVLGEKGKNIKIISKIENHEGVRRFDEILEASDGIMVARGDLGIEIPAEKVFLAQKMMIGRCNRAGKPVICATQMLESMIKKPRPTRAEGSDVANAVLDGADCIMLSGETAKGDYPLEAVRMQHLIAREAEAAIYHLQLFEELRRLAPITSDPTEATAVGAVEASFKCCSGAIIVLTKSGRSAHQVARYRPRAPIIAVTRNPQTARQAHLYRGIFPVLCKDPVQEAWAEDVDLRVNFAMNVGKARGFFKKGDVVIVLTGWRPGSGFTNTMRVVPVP
#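 Purified hPK-M2 (>95% pure) converted ADP (0.1 mM final) to ATP with 0.5 mM PEP in 50 mM imidazole pH7.2, KCl, MgCl2, Tween 20, BSA; 1 h at room temperature. ATP detected by Kinase-Glo luminescence.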
# A-T KAP1 phos – qHTS Assay for Identifying a Potential Treatment of Ataxia-Telangiectasia | actives 0.19% (n = 320,000) | F2112 A-T fibroblasts, KAP-1 phosphorylation AlphaLISA; neocarzinostatin DNA damage 30 min before lysis | Potency, µM (series often up to 57.5 µM), inactives show top-dose activation, usual class: activators; also: potency is read from the fitted curve at half-maximal effect; % of control where 0% means no effect; nearly all actives have a fitted effect of over 45% in size
#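 hTERT-immortalized A-T patient fibroblasts (F2112), 500 cells/well in OPTI-MEM, 1% FBS, got compounds for 60 min, then NCS for 30 min at 37C. Lysates were then assayed for phospho-KAP-1 by AlphaLISA (anti-pKAP1 donor, anti-KAP1 acceptor beads), 6 hr at 25C.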
# Tb PFK inh-1 – qHTS Assay to Find Inhibitors of T. brucei phosphofructokinase | ATP-dependent 6-phosphofructokinase (Trypanosoma brucei brucei), O15648 | T. brucei PFK, ADP-Glo luminescence | Potency, µM (top dose mostly 57.5 µM), inactives show top-dose activity, negative = inhibition, hits mostly inhibitors | actives 0.17% (n = 330,000) | AID 485367, 2010;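 also: potency is read from the fitted curve at half-maximal effect; 0% = uninhibited 1x PFK enzyme wells and -100% = no-enzyme wells; nearly all actives have a fitted effect of over 60% in size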
#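 ADP-Glo luminescence quantified ADP after 45 min at room temperature, with 1.25 nM T. brucei PFK, 0.1 mM ATP and 0.5 mM fructose-6-phosphate in pH 8.0 TEA buffer. qHTS titrations up to 57 µM; curves classified by quality.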
# Integrin act MD – qHTS for Activators of Integrin-Mediated Alleviation for Muscular Dystrophy; Potency, µM (top dose mostly 38.3 µM), without a hit: at the highest dose activation, hits mostly activators; actives 0.064% (n = 350,000); AID 624291, 2012; alpha7betagal myoblasts, beta-gal FDG fluorescence, 48 h;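 also: potency is read from the fitted curve at half-maximal effect; 100% = response of the positive control SU9516; nearly all actives have a fitted effect of over 60% in size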
#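 Alpha7betagal+/- myoblasts (passage 13) were plated 16-24 hr, then exposed to compounds (1:260 dilution of DMSO stock) for 48 hours at 37C. After MPER lysis, β-galactosidase reporter activity was read as FDG fluorescence (ex 480/em 540) after 30 minutes.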
# TbPFK ATP – Tb PFK orthogonal confirmatory assay using ATP depletion (Kinase-Glo Plus) as an alternative measure of Tb PFK activity: Hit Validation; Tb PFK enzyme, ATP depletion, Kinase-Glo Plus luminescence; AID 504636, 2011; Potency, µM (series often up to 57.5 µM), without a hit: at the top dose inhibition; shares compounds with Tb PFK inh-1; actives 47% (n = 1,100); calls by dose curve; also: potency is read from the fitted curve at half-maximal effect; nearly all actives have a fitted effect of over 60% in size
# Tb PFK inh-2 – Inhibitors of T. brucei phosphofructokinase: Hit Validation; shares compounds with Tb PFK inh-1; purified T. brucei PFK, ADP-Glo luminescence, 45 min; Potency, µM (top dose mostly 57.5 µM), for the others: at the top dose activity change, negative = inhibition, usual class: inhibitors; actives 41% (n = 1,100);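 also: potency is read from the fitted curve at half-maximal effect; plate controls were full PFK enzyme control for no effect and no enzyme control for full effect; nearly all actives have a fitted effect of over 60% in size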
# * hit, by the source's call; ? = inconclusive; · = no result given; [ ] = remark or other dose. Most compounds without a hit are left out; they make up all but 0.69% or so of the library. Unless noted, calls follow the shape of the dose curve; as a rule, active = well fitted curve in the direction sought with a large enough effect; inconclusive = small, poorly fitted or top-dose-only effect, or another doubt; inactive = no such curve, though single readings can be large; an effect the other way counts as inactive or inconclusive.
SMILES,TCR act,IL2 activator,PKM2 act,A-T KAP1 phos,Tb PFK inh-1,Integrin act MD,TbPFK ATP,Tb PFK inh-2
O=C(c1cccs1)N1CCC(C(=O)O)(c2ccccc2)CC1,·,-0.2,·,·,·,-7.7%,·,·
O=C1c2ccccc2C(=O)N1/N=C/c1ccc(O)c(O)c1O,5.4%,1.9,22.1%,-40.9%,19µM*,-74.6%,10.7µM*,26.9µM*
CCN1CCN(C(=O)COc2ccc(S(=O)(=O)N3CCOCC3)cc2C)CC1,-3.9%,0.2,·,2.1%,4.8%,-28.2%,·,·
NS(=O)(=O)c1ccc(NC(=S)NC2CCCC2)cc1,1.7%[46.1 µM],-0.6,4.6%,-5.3%,?,12.8%,8.6%,-0.1%
COc1ccc(NC(=O)c2ccccc2SCc2ccccc2)cc1,·,-3.1,·,·,·,-55.8%,·,·
COc1ccc(-c2cc(=NCCC(=O)O)c3cc(C)ccc3o2)cc1,1.2%,-1.7,-9.4%,6.1%,?,-12.7%,-29.9%,?
NS(=O)(=O)c1ccc(NC(=S)NCc2ccc(F)cc2)cc1,3.4%,-1.5,-1.4%,5.6%,23.9µM*,-10.6%,10.7µM*,23.9µM*
O=C(CCS(=O)(=O)c1ccc(Br)cc1)N1CCC2(CC1)OCCO2,-1.0%,-0.3,-2.6%,1.6%,-8.3%,25.9%,·,·
O=C(/C=C1\C(=O)Nc2ccccc21)/C=C1\C(=O)Nc2ccccc21,-148.4%,-1.6,1.41µM*,-17.4%,?,-13.7%,1.69µM*,4.78µM*
O=Cc1cn(Cc2cccc([N+](=O)[O-])c2)c2ccccc12,0.9%[46.1 µM],0.6,-12.8%,-5.9%,?,-18.8%,?,-23.7%
COc1cccc(C(c2nnnn2Cc2ccccc2)N2CCC3(CC2)C(=O)NCN3c2ccccc2)c1OC (stereo unspecified),·,-0.6,·,·,·,·,·,·
CCN(CC)C(=S)Nc1ccc(Cl)c(Cl)c1,0.8%[46.1 µM],0.3,-2.1%,-1.1%,?,-18.9%,14.4%,-1.3%
CCCCCn1cc(C(=O)C(=O)N2CCOCC2)c2ccccc21,-1.8%,-3.0,-1.2%,5.9%,-6.2%,-1.2%,·,·
Cc1ccc(S(=O)(=O)N(C(=O)c2ccncc2)c2ccc(OC(=O)c3ccncc3)c3ccccc23)cc1,2.3%[46.1 µM],-4.1,?,1.3%,16.9µM*,-43.7%,2.39µM*,2.69µM*
CC(NC(=O)CCl)c1ccc(Cl)c(Cl)c1 (stereo unspecified),0.9%,-4.9,1.9%,-1.3%,19µM*,-45.9%,21.3µM*,23.9µM*
O=[N+]([O-])/C=C1/NCCN1Cc1ccc(Cl)nc1,-2.0%,-1.9,0.8%,9.3%,0.3%,-7.3%,·,·
O=C(COc1ccc([N+](=O)[O-])cc1)Nc1ccc(S(=O)(=O)N2CCOCC2)cc1,4.3%,-0.4,-7.5%,-3.6%,?,-2.6%,21.3µM*,26.9µM*
CC(=NNC(=S)N1CC2CCC(CC2)C1)c1nccs1,0.6%,-6.6,·,·,·,-55.2%,·,·
N#Cc1cc2c(nc1SCC(=O)Nc1ccc(Cl)cc1)C1CCN2CC1,-4.9%,-0.6,8.4%,3.0%,0.3%,-17.7%[7.66 µM],·,·
ClCCN(CCCl)c1ccc(C=NNc2ncccn2)cc1,-0.9%,0.0,·,·,·,10.0%,·,·
CC(=NCCN1CCCCC1)c1c(O)n(-c2ccccc2)c(=O)[nH]c1=O,-1.0%,-3.5,-5.9%,24.2%,-4.5%,19.9%,·,·
CC(=O)c1cn(CC(=O)NCCc2c[nH]c3ccccc23)c2ccccc12,·,-0.4,5.1%,-20.7%,-0.3%,-21.2%,·,·
CCNc1nc(NCC)n2c(SCC(=O)Nc3ccc(OC(F)F)cc3)nnc2n1,-0.5%,-1.5,·,-4.6%,7.57µM*,-12.0%,5.36µM*,8.49µM*
O=C(Nc1ncc(Cc2cccc(Cl)c2)s1)C1CCCO1 (stereo unspecified),0.8%,-2.4,3.0%,-2.2%,?,5.7%,16.9µM*,?
CCOc1ccc(C(C)=O)cc1Cn1ccsc1=N,-4.9%,-0.8,·,4.5%,0.0%,0.0%,·,·
SMILES,TCR act,IL2 activator,PKM2 act,A-T KAP1 phos,Tb PFK inh-1,Integrin act MD,TbPFK ATP,Tb PFK inh-2
O=C(CCC(=O)N1CCOc2ccc(Cl)cc21)NCCN1CCOCC1,5.2%,0.3,?,-6.7%,?,1.9%,?,?
Cc1ccc(Cn2ccccc2=N)cc1,-3.8%,1.2,·,4.5%,0.5%,?,·,·
Oc1c(Cl)c(Cl)c(Cl)c(Cl)c1Cl,5.3%,-0.1,·,·,·,·,·,·
CC12Cc3cn[nH]c3C=C1CCC1C2CCC2(C)C1CCC2(C)O (stereo unspecified),6.7%,-0.4,·,·,·,-16.2%,·,·
Cn1c(=O)[nH]c(=O)c2c1nc(SCCN1CCCCC1)n2CCCc1ccccc1,2.3%,0.2,-13.6%,2.7%,?,-32.5%,6.75µM*,16.9µM*
O=C(O)CCCNC(=O)c1ccc(NC(=O)Cc2ccc(Cl)cc2)cc1,-9.3%,-2.4,-6.2%,2.0%,?,-17.7%,?,?
COc1cccc(-c2nn(CCC#N)cc2C(=O)Nc2ccccc2Cl)c1,-4.2%,0.9,-1.8%,-3.1%,1.3%,-6.2%,·,·
O=[N+]([O-])c1ccc(NCc2ccncc2)cc1,-2.2%,0.2,·,-1.8%,5.36µM*,-0.5%,3.38µM*,7.57µM*
Nc1nn2cc(-c3ccccc3)nc2c2ccccc12,10.2%,-0.9,-22.8%,4.1%,?,-21.4%,-0.4%,?
NCCc1ccc(S(N)(=O)=O)cc1,5.8%,-0.2,·,3.6%,-2.0%,20.5%,·,·
O=C(CCNc1ccc(Cl)c(C(F)(F)F)c1)c1ccco1,-1.4%,-0.5,3.0%,-20.6%,?,-43.5%,?,?
